Data as given in PubChem BioAssay (EPA / NIEHS).
Values joined by “and” are separate entries in the source; they are usually repeats but may differ in a detail not shown here. Equal entries are not always repeated. Inconclusive results are not listed. The source holds several records for some structures; these can differ, active in one and inactive in another. Active and inactive are the calls of the source. Rule for the calls, unless noted: active = hit-call score of the fitted dose curve at least 0.9, where 1 is the maximum; inactive = score below 0.9.

Experiments:
[1] = CCTE_Shafer_MEA_dev_mutual_information_norm: CCTE's Neural Network Formation Assay for Mutual Information Normalization, Shafer Lab (AID 2284091);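 for AC50: mutual information between electrodes summarised as area under curve across four recording days; potency is for a decrease in mutual information relative to DMSO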
Method in brief: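 Neurons from rat cortex were seeded at 1.5 x 10^5 cells/well onto PEI-coated MEAs in a laminin drop, then exposed to compound from day 0 for twelve days. Network recordings on four days gave mutual information, summarised by AUC relative to DMSO.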

[2] = CCTE_Shafer_MEA_dev_correlation_coefficient_mean: CCTE's Neural Network Formation Assay for Mean Correlation Coefficient, Shafer Lab (AID 2284093);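 for AC50: well mean pairwise spike train correlation integrated as AUC over recording days 5 to 12; potency fitted for loss of correlation relative to DMSO vehicle wells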
Method in brief: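 Spontaneous activity recorded on days 5, 7, 9 and 12 post-plating; pairwise spike correlations are averaged across active electrodes and collapsed to an area-under-curve. Rat cortical cultures are dosed from plating through 12 days, with compound renewed at media changes.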

[3] = CCTE_Mundy_HCI_Cortical_Synap_Neur_Matur_NeuriteSpotCountPerNeuriteLength: CCTE's Synaptogenesis and Neurite Maturation Assay in rat cortical cells for Neurite Spot Count per Neurite Length, Mundy Lab (AID 2284210)
Method in brief: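 Read-out: synaptophysin puncta counted along MAP2-stained neurites, normalised to neurite length, by automated high-content imaging. Rat cortical cells; AraC DIV 5; chemical dosing DIV 7; termination DIV 12. DMSO baseline.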

[4] = CCTE_Mundy_HCI_Cortical_Synap_Neur_Matur_BPCount: CCTE's Synaptogenesis and Neurite Maturation Assay in rat cortical cells for Branch Point Count, Mundy Lab (AID 2284211)
Method in brief: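 In this multiplexed morphology assay, cortical cells from rat receive chemicals at DIV 7 and are fixed at DIV 12, then immunostained and imaged; branch points are counted, with DMSO as baseline.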

[5] = CCTE_Mundy_HCI_Cortical_NOG_NeuriteCount: CCTE's Neurite Outgrowth Assay in rat cortical cells for Neurite Count, Mundy Lab (AID 2284212);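 note: cells fixed about two days after chemical exposure began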
Method in brief: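 Rat cortical primary cells; compound added 2 h post-plating, 1/10 dilution of working solution. Anti-betaIII-tubulin/AF488 ICC; ArrayScan neurite count vs DMSO.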

[6] = CCTE_Mundy_HCI_Cortical_NOG_NeuriteLength: CCTE's Neurite Outgrowth Assay in rat cortical cells for Neurite Length, Mundy Lab (AID 2284213);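 for AC50: neurites imaged about 48 to 50 h after chemical exposure began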
Method in brief: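 First, rat primary cortical cells were plated and, 2 h later, given test chemical as a 1/10 dilution. Finally, βIII-tubulin immunostaining enabled automated imaging of neurite length.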

[7] = CCTE_Mundy_HCI_Cortical_Synap_Neur_Matur_NeuriteLength: CCTE's Synaptogenesis and Neurite Maturation Assay in rat cortical cells for Neurite Length, Mundy Lab (AID 2284214)
Method in brief: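 Read-out: high-content imaging of MAP2-labelled neurites, with synaptophysin and Hoechst co-stain, in rat cortical cultures fixed at DIV 12. Activity fitted in positive direction relative to DMSO baseline.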

[8] = CCTE_Mundy_HCI_Cortical_Synap_Neur_Matur_NeuriteSpotCountPerNeuron: CCTE's Synaptogenesis and Neurite Maturation Assay in rat cortical cells for Neurite Spot Count per Neuron Count, Mundy Lab (AID 2284215)
Method in brief: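 High-content imaging counts synaptophysin puncta along MAP2-labelled neurites per neuron after chemical exposure of rat cortical cells from DIV 7 to termination at DIV 12 (AraC added DIV 5). Loss of signal relative to DMSO.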

[9] = CCTE_Mundy_HCI_Cortical_Synap_Neur_Matur_SynapseCount: CCTE's Synaptogenesis and Neurite Maturation Assay in rat cortical cells for Synapse Count, Mundy Lab (AID 2284218)
Method in brief: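 Read-out: synapse number per neuron, automated high-content imaging of fixed cells immunostained for MAP2 and synaptophysin plus Hoechst nuclei. Rat primary cortical cultures, AraC at DIV 5, chemical dosing DIV 7–12. Positive-direction fit relative to DMSO.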

[10] = CCTE_Shafer_MEA_acute_LDH: CCTE's Lactate Dehydrogenase Assay for Cytotoxicity in the Neural Acute Assay, Shafer Lab (AID 2284086; active = hit-call score of the fitted dose curve at least 0.9, where 1 is the maximum;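 note: active means LDH release rises above DMSO vehicle level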)
Method in brief: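 LDH absorbance at 490 nm in medium taken right after 40-min compound exposure; rat primary cortical neuron networks on MEA plates, days post-plating 13 or 15. Increase over DMSO baseline scored as cytotoxicity.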

[11] = CCTE_Shafer_MEA_dev_AB: CCTE's Alamar Blue Assay for Cytotoxicity in the Neural Network Formation Assay, Shafer Lab (AID 2284083; active = hit-call score of the fitted dose curve at least 0.9, where 1 is the maximum;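 note: twelve days of exposure from plating with re-dosing on DIV 5 and 9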)
Method in brief: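 Primary rat cortical neurons on PEI-coated 48-well MEA plates, 1.5 x 10^5 cells/well in laminin drop; compound exposure from day 0 of plating for twelve days, renewed at medium changes on DIV 5 and 9. Viability read as resazurin reduction by fluorescence, relative to DMSO.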

[12] = UKN2_HCS_IMR90_neural_migration: University of Konstanz (UKN) Leist Lab Neural Crest Cell Migration Assay in human induced IMR90 Pluripotent Stem Cells (UKN2) (AID 2284204); settings: actives raise or lower the signal
Method in brief: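 Stopper-exclusion migration (cMINC), human iPSC-derived neural crest cells; N2-S + EGF/FGF; compound added 24 h post-stopper removal, 24 h exposure. Readout: calcein-AM/Hoechst 30 min, HCS fluorescence imaging; bidirectional fitting, DMSO baseline.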

[13] = IUF_NPC1b_proliferation_BrdU_72hr: Leibniz Research Institute for Environmental Medicine (IUF) 72-hour Neural Progenitor Cell Bromodeoxyuridine (BrdU) Proliferation Assay (NPC1b) (AID 2284207)
Method in brief: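 Luminescent BrdU ELISA measured DNA synthesis during the last 16 h of a 72 h exposure of primary human neural progenitor spheres grown with EGF and FGF. Signal was fitted relative to DMSO controls.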

[14] = IUF_NPC1a_proliferation_area_72hr: Leibniz Research Institute for Environmental Medicine (IUF) 72-hour Neural Progenitor Cell Proliferation Area Assay (NPC1a) (AID 2284208)
Method in brief: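 Proliferation read as increase in sphere area by phase-contrast imaging over 72 h continuous compound exposure (no renewal) of hNPC spheres grown with EGF/FGF at 37C, 5% CO2. Growth-factor withdrawal served as positive control; DMSO as baseline.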

[15] = IUF_NPC1_viability_72hr: Viability Assessment at 72 hours in the Leibniz Research Institute for Environmental Medicine (IUF) Neural Progenitor Cell Proliferation Assay (NPC1) (AID 2284209)
Method in brief: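 Alamar blue fluorescence (RFU) after 72 h exposure, normalized to DMSO baseline. hNPC spheres from GW 16-19 fetal cortex, single sphere per well in growth-factor medium; no compound renewal.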

[16] = TAMU_PeakParms_SingleDonor1434_Chronotropy: Texas A&M University (TAMU) 1.5-hr Human Induced Pluripotent Stem Cell (iPSC)-derived Cardiomyocytes Calcium (Ca+2) Flux Assay for Cardiotoxicity: Chronotropy (changes in peak frequency) (AID 2284217); settings: actives raise or lower the signal
Method in brief: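 iPSC-derived cardiomyocytes (single donor 1434) dosed at 0.2, 1, 10 and 100 uM in 0.5% DMSO for 1.5 h at 37C; Ca2+ dye fluorescence gave average beat frequency. Zero-beat points removed; bidirectional fit versus DMSO, POD as EC05.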

Measured: AC50

CCOP(=O)(SC(C)CC)N1CCSC1=O (stereo unspecified)
inactive: [1] | [2] | [3] | [4] | [5] | [6] | [7] | [8] | [9]

CNC(=O)ON=C(SC)C(=O)N(C)C
inactive: [10]

CCOP(=S)(OCC)Oc1ccc2c(C)c(Cl)c(=O)oc2c1
active: [11] 78.4 µM | [1] 21.9 µM | [2] 41.6 µM | [4] 50 µM | [5] 89.6 µM | [6] 84.7 µM | [7] 50 µM
inactive: [10] | [3] | [8] | [9]

CCOP(=O)(OCC)Oc1cc(C)nc(C(C)C)n1
inactive: [11] | [1] | [2] | [12] | [13] | [14] | [15] | [3] | [4] | [5] | [6] | [7] | [8] | [9]

CCOP(=S)(OCC)Oc1ccc([N+](=O)[O-])cc1
active: [3] 20.9 µM | [4] 2.98 µM | [5] 23.7 µM | [7] 15 µM | [8] 15 µM | [9] 15 µM
inactive: [11] | [1] | [2] | [6] | [16]

CCOP(=S)(OCC)OC(Cl)C(Cl)(Cl)Cl (stereo unspecified)
inactive: [12] | [14] | [15] | [3]
active: [11] 30.7 µM and 17.8 µM | [1] 15.9 µM and 18 µM | [2] 21.2 µM and 17.8 µM | [13] 1.35 µM | [3] 16.5 µM | [4] 70.5 µM and 13.3 µM | [5] 75.7 µM and 31.8 µM | [6] 66.9 µM and 32.2 µM | [7] 85.1 µM and 12.1 µM | [8] 83.9 µM and 16.2 µM | [9] 85.8 µM and 15.9 µM

COc1cc(OC)nc(Sc2cccc(Cl)c2C(=O)O)n1
inactive: [10]

N#CSCSC#N
inactive: [10]

CCOP(=S)(OCC)SCCSCC
inactive: [11] | [10] | [1] | [2] | [13] | [14] | [15] | [3] | [4] | [5] | [6] | [7] | [8] | [9]

CCCSP(=O)(OCC)SCCC
active: [11] 20.6 µM and 18.7 µM | [1] 9.23 µM and 14.7 µM | [2] 15.8 µM and 20.4 µM
inactive: [12] | [13] | [14] | [15] | [3] | [4] | [5] | [6] | [7] | [8] | [9]

CCCCSP(=O)(SCCCC)SCCCC
active: [11] 50 µM and 63.1 µM | [1] 29.3 µM and 18.4 µM | [2] 29.6 µM and 35 µM | [13] 87.2 µM | [3] 14 µM | [4] 50 µM and 14 µM | [5] 77.8 µM and 49.9 µM | [6] 86.1 µM and 75.3 µM | [7] 50 µM and 14.2 µM | [8] 66.3 µM and 12.9 µM | [9] 73.5 µM and 15.5 µM
inactive: [12] | [14] | [3]

Nc1c(Cl)cc([N+](=O)[O-])cc1Cl
active: [10] 0.0105 µM
